The values that follow come from PubChem BioAssay (Tox21).

Values joined by “and” are separate entries in the source; they are usually repeats but may differ in a detail not shown here. Equal entries are not always repeated. Inconclusive results are not listed. Some structures have more than one record in an assay (separate samples or runs), and their calls can disagree. Active and inactive are the calls of the source. Unless noted, calls come from the whole dose curve; as a rule, active = well fitted curve in the direction sought with a large enough effect in the repeat runs; inconclusive = weak or mixed curves; inactive = no such curve, though single readings can be large; an effect the other way counts as inactive or inconclusive.

Assay [1] is described as follows: Caspase-3/7 induction in CHO-K1 cells by small molecules, qHTS assay (AID 1346980). Note: nearly all actives have a fitted effect of over 15% in size. The gist of the method:
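Wild-type CHO-K1 cells exposed to compounds for 17hr at 37 C, 5% CO2. Caspase-3/7 activity then measured by Caspase-Glo 3/7 luminescence after 30min at room temperature.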

Assay [2] can be described thus: Caspase-3/7 induction in HepG2 cells by small molecules, qHTS cell viability counter screen (AID 1346981). Note: series mostly up to about 92 µM; nearly all actives have a fitted effect of over 30% in size. An outline of the steps:
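Viability determined by CellTiter-Fluor fluorescence in HepG2 wells also used for the luminescent Caspase-Glo 3/7 read. Compounds were present for 16 hr at 37 C, 5% CO2 before reagent addition.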
(In general: qHTS replaces the single test concentration by a dilution series.)

Assay [3] concerns the target Nuclear receptor subfamily 1 group I member 2 (Homo sapiens) (UniProt O75469). As to the kind of experiment: Human pregnane X receptor (PXR) small molecule agonists, qHTS assay (AID 1346982). Note: nearly all actives have a fitted effect of over 35% in size. The gist of the method: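 Compound-induced hPXR transactivation of a CYP3A4 luciferase reporter was scored in HepG2 PXR-Luc cells over 24 hr at 37 C, 5% CO2, by luminescence.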

Assay [4] has the same target. As to the kind of experiment: CYP3A4 induction through human pregnane X receptor (PXR) by small molecules, qHTS assay (AID 1346984). Note: nearly all actives have a fitted effect of over 40% in size. The gist of the method:
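Readings come from a luciferase reporter: DPX-2 cells, which are HepG2 cotransfected with PXR and a CYP3A4-promoter construct, were exposed to test compounds for 24 h at 37C before One-Glo detection.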

For assay [5] the target is unchanged. As to the kind of experiment: Human pregnane X receptor (PXR) activation by small molecules, qHTS assay (AID 1346985). Note: nearly all actives have a fitted effect of over 40% in size. An outline of the steps:
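DPX-2 cells (HepG2 co-transfected with a PXR response element and a CYP3A4-promoter luciferase construct) were seeded at 2,000 per well, rested 5 hr at 37C, then exposed to DMSO-dissolved compounds for 24 hr. Activation was read as luciferase luminescence.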

Assay [6] has as its target Acetylcholinesterase (Homo sapiens) (UniProt P22303). Nature of the assay: Acetylcholinesterase (AChE) small molecule antagonists: colormetric cell-based qHTS assay (AID 1347395; calls by dose curve; note: nearly all actives have a fitted effect of over 30% in size). An outline of the steps: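 Homogeneous whole-cell format. SH-SY5Y cells seeded overnight, dosed with compound (30 min, 37 C, 5% CO2), then given DTNB/acetylthiocholine cocktail for 90 min at 37 C; colorimetric signal.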

Assay [7] shares this target. Nature of the assay: Acetylcholinesterase (AChE) small molecule antagonists: enzyme-based qHTS assay (AID 1347397; calls by dose curve; note: nearly all actives have a fitted effect of over 55% in size). The following applies: Potency: AChE enzyme activity inhibition. The gist of the method: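 Recombinant human AChE (50 mU/mL) preincubated with compound 30 min at room temperature; acetylthiocholine plus DTNB then added, and thiocholine formation read colorimetrically after 10 min at room temperature. DMSO served as vehicle control.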

For assay [8] the target is unchanged. Nature of the assay: Acetylcholinesterase (AChE) small molecule antagonists: fluorescence cell-based qHTS assay (AID 1347398; calls by dose curve; note: nearly all actives have a fitted effect of over 50% in size). The following applies: Potency: AChE activity. The gist of the method: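 SH-SY5Y cells (2000/well), attached overnight, incubated with compound 30 min at 37 C. Acetylthiocholine plus Thiolite Green then added for 40 min at room temperature. Thiocholine fluorescence (Ex/Em 490/520 nm) reports cellular AChE activity.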

Assay [9] shares this target. As to the kind of experiment: Acetylcholinesterase (AChE) small molecule antagonists: enzyme-based qHTS assay with human liver microsomes (AID 1347399; calls by dose curve; note: nearly all actives have a fitted effect of over 60% in size). The note with it: Potency: qHTS inhibition. An outline of the steps: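 Recombinant human AChE (50 mU/mL in the enzyme mix) and human liver microsomes (0.25 mg/mL final) were preincubated with compound and NADPH (0.25 mg/mL final) for 30 min at 37 C. Acetylthiocholine/DTNB was then added; thiocholine was read colorimetrically after 10 min at room temperature.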

The target of assay [10] is Cytochrome P450 2D6 (Homo sapiens) (UniProt P10635). As to the kind of experiment: Cytochrome P450 Family 2 Subfamily D Member 6 (CYP2D6) small molecule antagonists: luciferase reporter qHTS assay (AID 1671196). Note: nearly all actives have a fitted effect of over 50% in size. Note: potency is the fitted concentration of half-maximal effect. The gist of the method:
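Each well received CYP2D6 with its proluciferin substrate and chemical, sat 10 min, then got NADPH regeneration solution for 1 h at room temperature. Luminescence in RLU served as the activity measure.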
(In a reporter assay the amount or activity of a reporter protein is the signal.)

Assay [11] has as its target Cytochrome P450 1A2 (Homo sapiens) (UniProt P05177). Nature of the assay: Cytochrome P450 Family 1 Subfamily A Member 2 (CYP1A2) small molecule antagonists: luciferase reporter qHTS assay (AID 1671199). Note: nearly all actives have a fitted effect of over 50% in size. Note: potency is the fitted concentration of half-maximal effect. An outline of the steps: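 Enzymatic CYP1A2 assay, human, luminescent: 10 min compound–enzyme–substrate preincubation, 1 h NADPH-dependent turnover, 20 min detection step, room temperature throughout. Reduced light indicates lower CYP1A2 activity.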

In assay [12] the target is Voltage-gated inwardly rectifying potassium channel KCNH2 (Homo sapiens) (UniProt Q12809). As to the kind of experiment: Human Ether-a-go-go-Related Gene (hERG) channel small molecule antagonists: fluorescence cell-based qHTS assay (AID 1671200).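 Note: hERG-expressing U2OS cells given a thallium stimulus after FluxOR II dye loading; series mostly up to about 77 µM; nearly all actives have a fitted effect of over 50% in size.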 The gist of the method: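 Thallium served as the potassium surrogate; its influx into dye-loaded U2OS cells carrying the channel was measured by fluorescence over 2 min.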

The target in assay [13] is Cytochrome P450 3A4 (Homo sapiens) (UniProt P08684). As to the kind of experiment: Cytochrome P450 Family 3 Subfamily A Member 4 (CYP3A4) small molecule antagonists: luciferase reporter qHTS assay (AID 1671201). An outline of the steps:
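Relative luminescence units after 20 min with luciferin detection reagent served as read-out. Beforehand, CYP3A4 turned over a proluciferin substrate for 1 h at room temperature with NADPH regeneration, following 10 min compound preincubation.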

The target of assay [14] is Cytochrome P450 2C19 (Homo sapiens) (UniProt P33261). Nature of the assay: Cytochrome P450 Family 2 Subfamily C Member 19 (CYP2C19) small molecule antagonists: luciferase reporter qHTS assay (AID 1671197). Note: nearly all actives have a fitted effect of over 65% in size. Note: potency is the fitted concentration of half-maximal effect. An outline of the steps: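 Enzyme-substrate mix with proluciferin substrate (P450-Glo CYP2C19 system) preincubated with compounds 10 min at room temperature; NADPH regeneration solution added, 37C for 1 h; detection reagent stops reaction, luminescence read after 20 min. Ketoconazole positive control.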

Assay [15] deals with Cytochrome P450 2C9 (Homo sapiens) (UniProt P11712). As to the kind of experiment: Cytochrome P450 Family 2 Subfamily C Member 9 (CYP2C9) small molecule antagonists: luciferase reporter qHTS assay (AID 1671198). Note: nearly all actives have a fitted effect of over 50% in size. Note: potency is the fitted concentration of half-maximal effect. An outline of the steps: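 P450-Glo proluciferin substrate with CYP2C9 enzyme; 10 min RT preincubation, then NADPH regeneration 1 h at 37C; luciferin detection reagent 20 min RT, luminescence in relative luminescence units.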
Cytochrome P450 2C9 (Homo sapiens), sequence (P11712 whole entry, looked up): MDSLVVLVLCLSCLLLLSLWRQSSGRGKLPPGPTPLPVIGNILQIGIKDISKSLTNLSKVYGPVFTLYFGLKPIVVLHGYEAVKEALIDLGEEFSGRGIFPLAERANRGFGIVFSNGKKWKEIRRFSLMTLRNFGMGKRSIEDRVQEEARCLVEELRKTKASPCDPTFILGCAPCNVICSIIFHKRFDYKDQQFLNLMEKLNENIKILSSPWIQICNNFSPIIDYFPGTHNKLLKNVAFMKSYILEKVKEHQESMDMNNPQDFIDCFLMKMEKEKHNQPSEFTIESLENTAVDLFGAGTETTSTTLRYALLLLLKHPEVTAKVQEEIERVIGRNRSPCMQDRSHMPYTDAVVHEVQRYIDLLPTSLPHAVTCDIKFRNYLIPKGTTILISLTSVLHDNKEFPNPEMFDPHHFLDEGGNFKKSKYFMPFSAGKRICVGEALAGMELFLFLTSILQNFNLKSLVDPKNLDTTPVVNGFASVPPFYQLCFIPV

Nuclear receptor subfamily 1 group I member 2 (Homo sapiens), sequence (O75469 whole entry, looked up): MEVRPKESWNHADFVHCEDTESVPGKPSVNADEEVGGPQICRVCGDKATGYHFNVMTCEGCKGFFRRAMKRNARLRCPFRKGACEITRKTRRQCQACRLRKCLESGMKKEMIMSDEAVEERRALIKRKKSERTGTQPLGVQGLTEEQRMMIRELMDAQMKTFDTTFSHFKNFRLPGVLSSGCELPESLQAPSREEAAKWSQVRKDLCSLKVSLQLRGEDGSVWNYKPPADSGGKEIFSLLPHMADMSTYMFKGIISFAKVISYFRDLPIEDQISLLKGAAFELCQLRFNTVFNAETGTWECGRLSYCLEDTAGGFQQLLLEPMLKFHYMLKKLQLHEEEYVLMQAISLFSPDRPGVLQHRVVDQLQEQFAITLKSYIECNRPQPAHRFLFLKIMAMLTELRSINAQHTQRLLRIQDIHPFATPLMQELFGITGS
Cytochrome P450 3A4 (Homo sapiens), sequence (P08684 whole entry, looked up): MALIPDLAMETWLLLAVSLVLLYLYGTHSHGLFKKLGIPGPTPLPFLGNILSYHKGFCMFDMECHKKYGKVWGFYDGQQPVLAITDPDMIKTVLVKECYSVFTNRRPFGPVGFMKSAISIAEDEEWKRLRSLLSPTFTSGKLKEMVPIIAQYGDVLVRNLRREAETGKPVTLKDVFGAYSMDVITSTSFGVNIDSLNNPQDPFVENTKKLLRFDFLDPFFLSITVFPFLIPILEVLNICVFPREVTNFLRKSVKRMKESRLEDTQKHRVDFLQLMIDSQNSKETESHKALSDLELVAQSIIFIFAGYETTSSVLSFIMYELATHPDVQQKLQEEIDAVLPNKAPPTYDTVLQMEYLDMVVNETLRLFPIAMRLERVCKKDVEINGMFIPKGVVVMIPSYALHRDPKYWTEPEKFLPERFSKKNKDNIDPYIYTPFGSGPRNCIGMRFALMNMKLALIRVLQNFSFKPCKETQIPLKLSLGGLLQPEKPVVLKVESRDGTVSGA
Acetylcholinesterase (Homo sapiens), sequence (P22303 whole entry, looked up): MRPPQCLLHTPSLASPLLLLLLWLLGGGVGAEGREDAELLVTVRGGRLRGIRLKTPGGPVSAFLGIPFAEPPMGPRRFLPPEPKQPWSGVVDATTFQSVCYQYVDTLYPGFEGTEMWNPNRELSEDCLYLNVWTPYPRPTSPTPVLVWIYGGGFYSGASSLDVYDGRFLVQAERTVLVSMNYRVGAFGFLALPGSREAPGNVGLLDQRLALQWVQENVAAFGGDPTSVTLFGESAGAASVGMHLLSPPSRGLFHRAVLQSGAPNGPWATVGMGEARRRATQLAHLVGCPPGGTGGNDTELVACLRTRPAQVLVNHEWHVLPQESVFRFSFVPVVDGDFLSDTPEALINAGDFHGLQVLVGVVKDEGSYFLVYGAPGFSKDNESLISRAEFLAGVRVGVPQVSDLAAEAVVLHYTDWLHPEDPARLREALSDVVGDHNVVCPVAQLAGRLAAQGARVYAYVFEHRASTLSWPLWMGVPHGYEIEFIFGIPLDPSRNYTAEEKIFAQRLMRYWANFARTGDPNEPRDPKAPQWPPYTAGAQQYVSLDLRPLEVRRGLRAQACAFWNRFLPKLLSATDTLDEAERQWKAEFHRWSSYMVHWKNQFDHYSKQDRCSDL
Cytochrome P450 2D6 (Homo sapiens), sequence (P10635 whole entry, looked up): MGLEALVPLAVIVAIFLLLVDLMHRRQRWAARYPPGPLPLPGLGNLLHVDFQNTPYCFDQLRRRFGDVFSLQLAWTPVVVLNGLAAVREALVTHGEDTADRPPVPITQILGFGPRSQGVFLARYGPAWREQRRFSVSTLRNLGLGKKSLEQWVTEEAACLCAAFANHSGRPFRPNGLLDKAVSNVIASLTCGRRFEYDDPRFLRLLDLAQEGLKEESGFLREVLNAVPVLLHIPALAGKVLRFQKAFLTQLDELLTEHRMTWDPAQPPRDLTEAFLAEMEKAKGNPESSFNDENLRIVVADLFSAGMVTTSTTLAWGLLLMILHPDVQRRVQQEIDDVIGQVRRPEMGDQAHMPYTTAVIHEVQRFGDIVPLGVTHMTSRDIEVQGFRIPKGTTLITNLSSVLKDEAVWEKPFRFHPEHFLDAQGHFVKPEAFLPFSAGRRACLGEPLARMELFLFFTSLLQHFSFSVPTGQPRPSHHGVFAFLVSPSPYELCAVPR
Cytochrome P450 1A2 (Homo sapiens), sequence (P05177 whole entry, looked up): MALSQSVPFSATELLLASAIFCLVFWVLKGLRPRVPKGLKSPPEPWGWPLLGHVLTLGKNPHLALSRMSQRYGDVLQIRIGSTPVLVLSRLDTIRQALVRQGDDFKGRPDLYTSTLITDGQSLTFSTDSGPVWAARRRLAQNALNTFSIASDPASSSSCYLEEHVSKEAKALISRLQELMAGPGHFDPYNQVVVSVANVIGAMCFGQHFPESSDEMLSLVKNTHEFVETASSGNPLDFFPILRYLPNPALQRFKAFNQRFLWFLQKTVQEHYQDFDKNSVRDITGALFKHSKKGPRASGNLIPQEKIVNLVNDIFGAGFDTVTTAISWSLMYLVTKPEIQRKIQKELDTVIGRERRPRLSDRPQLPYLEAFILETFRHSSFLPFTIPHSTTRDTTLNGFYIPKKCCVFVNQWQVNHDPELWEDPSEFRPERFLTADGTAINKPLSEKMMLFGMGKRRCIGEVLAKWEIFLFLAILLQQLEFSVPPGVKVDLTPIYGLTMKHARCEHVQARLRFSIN
Voltage-gated inwardly rectifying potassium channel KCNH2 (Homo sapiens), sequence (Q12809 whole entry, looked up): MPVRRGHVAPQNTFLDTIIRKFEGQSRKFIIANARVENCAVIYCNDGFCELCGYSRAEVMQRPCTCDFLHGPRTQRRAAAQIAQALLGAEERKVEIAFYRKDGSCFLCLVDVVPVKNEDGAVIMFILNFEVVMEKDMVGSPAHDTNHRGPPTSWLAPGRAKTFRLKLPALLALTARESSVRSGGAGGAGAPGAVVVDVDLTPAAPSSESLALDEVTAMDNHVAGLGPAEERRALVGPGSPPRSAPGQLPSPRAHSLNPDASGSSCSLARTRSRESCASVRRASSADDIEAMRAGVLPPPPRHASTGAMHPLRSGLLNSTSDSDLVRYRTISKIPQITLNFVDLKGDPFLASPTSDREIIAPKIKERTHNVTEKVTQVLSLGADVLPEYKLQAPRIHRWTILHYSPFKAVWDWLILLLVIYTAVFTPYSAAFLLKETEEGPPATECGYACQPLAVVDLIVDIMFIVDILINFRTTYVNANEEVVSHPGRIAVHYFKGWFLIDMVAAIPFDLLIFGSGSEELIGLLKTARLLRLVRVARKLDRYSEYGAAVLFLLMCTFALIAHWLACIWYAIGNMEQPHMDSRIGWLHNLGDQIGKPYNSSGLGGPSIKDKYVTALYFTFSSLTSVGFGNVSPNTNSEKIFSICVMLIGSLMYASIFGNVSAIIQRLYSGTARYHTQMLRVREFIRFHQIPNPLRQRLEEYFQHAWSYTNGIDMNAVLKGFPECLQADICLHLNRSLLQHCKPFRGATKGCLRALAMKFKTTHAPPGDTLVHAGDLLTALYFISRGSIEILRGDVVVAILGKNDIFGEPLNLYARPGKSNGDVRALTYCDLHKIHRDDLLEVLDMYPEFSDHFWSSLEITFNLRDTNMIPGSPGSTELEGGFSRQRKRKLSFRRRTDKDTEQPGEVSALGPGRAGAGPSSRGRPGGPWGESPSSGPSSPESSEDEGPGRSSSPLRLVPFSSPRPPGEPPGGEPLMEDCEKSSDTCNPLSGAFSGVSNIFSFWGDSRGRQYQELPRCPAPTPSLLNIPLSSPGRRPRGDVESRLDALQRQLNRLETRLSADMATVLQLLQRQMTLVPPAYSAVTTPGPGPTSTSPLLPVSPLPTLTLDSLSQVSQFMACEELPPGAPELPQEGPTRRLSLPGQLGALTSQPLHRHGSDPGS
Cytochrome P450 2C19 (Homo sapiens), sequence (P33261 whole entry, looked up): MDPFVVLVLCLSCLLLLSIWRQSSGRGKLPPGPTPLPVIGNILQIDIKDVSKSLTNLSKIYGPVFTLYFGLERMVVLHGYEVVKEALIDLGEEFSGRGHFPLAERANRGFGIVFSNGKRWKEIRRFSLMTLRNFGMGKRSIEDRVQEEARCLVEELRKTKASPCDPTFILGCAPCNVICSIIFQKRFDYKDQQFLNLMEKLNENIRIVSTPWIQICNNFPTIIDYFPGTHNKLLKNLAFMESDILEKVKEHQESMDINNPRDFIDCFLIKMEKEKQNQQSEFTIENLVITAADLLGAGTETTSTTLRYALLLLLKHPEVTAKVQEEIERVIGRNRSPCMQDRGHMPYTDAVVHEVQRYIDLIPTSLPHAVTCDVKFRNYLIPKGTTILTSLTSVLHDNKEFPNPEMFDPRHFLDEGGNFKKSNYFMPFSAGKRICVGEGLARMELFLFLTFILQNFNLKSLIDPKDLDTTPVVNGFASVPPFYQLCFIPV

With `CCOC(=O)c1ccccc1C(=O)OCC`, the result in assay [1] and in assay [4] was inactive. For the same compound, the Potency result in assay [2], in [3], in [5], in assay [6], in assay [7] and in assay [8] was “inactive” in each case. The Potency entry in assay [9], in assay [10], in [12] and in assay [13] was “inactive” in each case. In addition, the Potency in assay [11] is 3.22 µM (active) and 3.17 µM (active).

On to `O=[N+]([O-])c1ccccc1`, for which the compound was called inactive in [1] and in assay [4]. In addition, the Potency result in assay [2], in [3], in assay [5], in assay [6], in assay [7] and in assay [8] was “inactive” throughout. Besides, the Potency entry in [9], in assay [14], in assay [15], in assay [11], in assay [12] and in assay [13] was “inactive” in each case. Also, the Potency in assay [10] was 16.4 µM (active) and inactive.

Regarding `CN1C(=O)CN=C(c2ccccc2)c2cc(Cl)ccc21`, the outcome in [1] was inactive. Besides, the Potency result in assay [2] was “inactive”.

On to `CCCCOC(=O)c1ccccc1C(=O)OCCCC`, for which the call in assay [1] was inactive. Further, the Potency entry in [2], in assay [3], in assay [6], in assay [7], in assay [8] and in [9] was “inactive” in each case. Moreover, the Potency entry in assay [10], in [12] and in assay [13] was “inactive” in each case. The Potency in assay [14] is 5.64 µM (active) and 3.99 µM (active); in assay [15], 35.6 µM (active); in assay [11], 5.03 µM (active) and 8.94 µM (active).

`CC(C)(C)OOC(=O)c1ccccc1`: the outcome in assay [1] was inactive. In addition, the Potency result in [2], in assay [3], in [6], in assay [7], in [8] and in assay [9] was “inactive” each time. For the same compound, the Potency result in assay [10], in assay [14], in assay [15], in assay [11], in assay [12] and in assay [13] was “inactive” throughout.

On to `ClCc1cccnc1`, for which the compound was classed as inactive in assay [1]. In addition, the Potency result in assay [2], in assay [3], in assay [6], in [7], in assay [8] and in assay [9] was “inactive” each time. Besides, the Potency result in assay [10], in [15], in assay [12] and in assay [13] was “inactive” in each case. Also, the Potency in assay [14] was 69.8 µM (active) and inactive; in assay [11], 62.2 µM (active) and inactive.

For the compound `CC1OC(C)OC(C)O1` (stereo unspecified), the compound was classed as inactive in assay [1] and in assay [4]. Further, the Potency entry in assay [2], in assay [3], in assay [5], in [6], in [7] and in [8] was “inactive” throughout. Further, the Potency entry in [9], in assay [10], in assay [14], in assay [15], in assay [12] and in [13] was “inactive” each time.

On to `O=c1n(Cl)c(=O)n(Cl)c(=O)n1Cl`, for which the outcome in [1] and in assay [4] was inactive. For the same compound, the Potency entry in assay [2], in assay [3], in assay [5], in [6], in [7] and in [8] was “inactive” throughout. For the same compound, the Potency result in assay [9], in assay [10], in assay [14], in [15], in assay [11] and in [12] was “inactive” each time. Besides, the Potency result in assay [13] was “inactive”.

With `C1CC2OC2CC1C1CO1` (stereo unspecified), the result in [1] was inactive. The Potency entry in assay [2], in [3], in [6], in assay [7], in assay [8] and in assay [9] was “inactive” throughout. Moreover, the Potency entry in [10], in assay [15], in assay [11], in assay [12] and in assay [13] was “inactive” each time. Also, the Potency in [14] is 69.7 µM (active).

With `CN(C)N=O`, in assay [1], the compound was called inactive. Besides, the Potency entry in assay [2], in assay [3], in [6], in assay [7], in assay [8] and in [9] was “inactive” throughout. For the same compound, the Potency result in assay [10], in assay [14], in assay [15], in assay [11], in [12] and in assay [13] was “inactive” each time.

As to `CN(C)[C@@H]1C(=O)C(C(N)=O)=C(O)[C@@]2(O)C(=O)C3=C(O)c4c(O)cccc4[C@@](C)(O)[C@H]3C[C@@H]12`, the outcome in assay [1] and in [4] was inactive. Moreover, the Potency entry in assay [2], in [3], in assay [5], in assay [14], in assay [12] and in assay [13] was “inactive” throughout. The Potency in assay [10] was 31.8 µM (active) and inactive and 19.5 µM (active).

With `CCCCCOC(=O)c1ccccc1C(=O)OCCCCC`, in [1], the outcome was inactive. Moreover, the Potency result in assay [2], in assay [3], in [6], in [7], in assay [8] and in assay [9] was “inactive” in each case. Moreover, the Potency result in assay [10] and in assay [12] was “inactive” in each case. Moreover, the Potency in assay [14] was 11.2 µM (active) and 7.96 µM (active); in [15], 28.2 µM (active) and 7.96 µM (active); in assay [11] it was 17.8 µM (active) and 8.94 µM (active).

In the case of `C[C@]12CC[C@H]3[C@@H](CC[C@@]45O[C@@H]4C(O)=C(C#N)C[C@]35C)[C@@H]1CC[C@@H]2O`, the result in [1] and in assay [4] was inactive. The Potency entry in [2], in assay [3], in assay [5], in assay [6], in [7] and in assay [8] was “inactive” in each case. Further, the Potency result in [9], in assay [10], in [14], in [15], in assay [11] and in [12] was “inactive” each time. Also, the Potency entry in assay [13] is “inactive”.

Take `CCCN(CCC)N=O`: in assay [1], the compound was classed as inactive. The Potency result in assay [2], in assay [3], in assay [6], in assay [7], in assay [8] and in assay [9] was “inactive” throughout. For the same compound, the Potency entry in assay [10], in [14], in assay [15], in assay [11], in assay [12] and in [13] was “inactive” each time.

On to `CCN(CC)c1ccccc1`, for which the compound was called inactive in assay [1]. The Potency entry in assay [2], in assay [3], in assay [6], in assay [7], in assay [8] and in [9] was “inactive” in each case. Further, the Potency entry in assay [10], in [14], in [11], in [12] and in [13] was “inactive” in each case. Further, the Potency entry in [15] is “inactive and 71 µM (active)”.

For the compound `O=C(NC(=O)c1c(F)cccc1F)Nc1cc(Cl)c(OC(F)(F)C(F)C(F)(F)F)cc1Cl` (stereo unspecified), the compound was classed as inactive in [1] and in assay [4]. For the same compound, the Potency result in assay [2], in assay [3], in assay [5], in assay [6], in assay [7] and in assay [8] was “inactive” throughout. The Potency entry in assay [9], in assay [10], in assay [11], in assay [12] and in assay [13] was “inactive” in each case. Further, the Potency in assay [14] was 10 µM (active) and 34.7 µM (active); in [15], 11.2 µM (active) and 17.4 µM (active).
